The values below come from PubChem BioAssay (NCATS).

For assay [1], the target named is Alpha-galactosidase A (Homo sapiens) (UniProt P06280). The experiment in a line: Counterscreen for Glucocerebrosidase Inhibitors: qHTS Assay for Human alpha-Galactosidase at pH 4.5 (AID 992). Note: 0% is about no effect. The procedure, abridged: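 Read-out is 4-methylumbelliferone fluorescence (365 nm excitation, 440 nm emission) after a pH 10 NaOH/glycine stop. Reactions held 2 nM enzyme and 80 uM substrate at pH 4.5 for 20 min at room temperature.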
Sequence of Alpha-galactosidase A (Homo sapiens) (P06280 whole entry, looked up): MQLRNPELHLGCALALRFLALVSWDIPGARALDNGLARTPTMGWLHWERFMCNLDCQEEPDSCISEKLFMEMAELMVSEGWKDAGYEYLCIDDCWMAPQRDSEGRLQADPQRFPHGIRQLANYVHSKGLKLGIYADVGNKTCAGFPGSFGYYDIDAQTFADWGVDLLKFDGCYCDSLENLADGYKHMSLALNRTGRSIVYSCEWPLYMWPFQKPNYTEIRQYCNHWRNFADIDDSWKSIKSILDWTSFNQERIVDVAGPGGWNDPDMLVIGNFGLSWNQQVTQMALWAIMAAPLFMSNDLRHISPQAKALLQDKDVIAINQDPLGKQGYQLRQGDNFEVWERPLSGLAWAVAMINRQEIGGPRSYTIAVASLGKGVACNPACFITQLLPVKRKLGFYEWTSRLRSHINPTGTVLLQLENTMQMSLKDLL
On the technique in general: A counterscreen serves to expose hits that act by an unwanted route or on another target.

Assay [2] addresses alpha-glucosidase (Oryza sativa, rice) (UniProt Q653V4). Description: Counterscreen for Glucocerebrosidase Inhibitors: qHTS Assay for Rice alpha-Glucosidase at pH 5.0 (AID 997).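 Note: 0% = full activity with enzyme and -100% = basal without enzyme.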 The procedure, abridged:
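Rice alpha-glucosidase (4 nM final) with 400 uM 4-methylumbelliferyl-alpha-D-glucopyranoside in citrate buffer pH 5.0, 20 min at room temperature, stopped at pH 10; fluorescence 365/440 nm, compounds 0.7 nM–77 uM, AC50 from Hill fits.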

The nature of assay [3]: qHTS Assay for Lipid Storage Modulators (AID 1519; calls by dose curve; for activity change, negative = inhibition: % is set by controls: 0 for no effect and ±100 for the full control effect). The note with it: Drosophila S3 cells, BODIPY lipid droplet/cell ratio, laser cytometry, cells loaded with oleic acid. An outline of the steps: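 Cells seeded at 5,000 per well were treated with compounds over a concentration series and loaded with oleic acid (400 uM, as added). Lipid droplet fluorescence (488 nm excitation, 500-530 nm channel) was read by laser-scanning cytometry and normalized to 20 uM Triacsin C.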
(In qHTS, concentration-response curves come from the screen itself.)

In assay [4] the target is Endonuclease 4 (Escherichia coli (strain K12)) (UniProt P0A6C1). Description: Counterscreen for APE1 Inhibitors: qHTS Validation Assay for Inhibitors of Endonuclease IV (AID 1708). Note: % is set by controls: 0 for no effect and ±100 for the full control effect. The procedure, abridged:
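qHTS concentration-response format; LOPAC1280 tested under APE1-screen conditions. 2 nM enzyme, 15 min compound preincubation at RT, then 50 nM TAMRA/BHQ-2 abasic substrate; kinetic fluorescence read, three reads at 60 s intervals.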

Assay [5] in a line: Counterscreen for APE1 Inhibitors: Fluorescent Dye Displacement Validation Assay (AID 1707).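 Note: plate controls were ThO with dsDNA and no compound for no effect and ThO without dsDNA for full effect.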 The procedure, abridged: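 ThO 250 nM + dsDNA 50 nM (THF abasic site, 5'-TAMRA), Tris-HCl pH7.5/50mM NaCl/2 mM MgCl2/0.01% Tween-20; compounds pin-transferred; ex 480/em 540 nm endpoint. Neutral = no compound; no-DNA ThO wells = negative control.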
Assay [6] addresses DNA repair nuclease/redox regulator APEX1 (Homo sapiens) (UniProt P27695). The experiment in a line: qHTS Validation Assay for Inhibitors of the Human Apurinic/apyrimidinic Endonuclease 1 (APE1) (AID 1705;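 note: TAMRA fluorescence gain over two minutes as APE1 cuts a quenched THF abasic duplex; % is set by controls: 0 for no effect and ±100 for the full control effect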). The procedure, abridged:
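Human APE1 was preincubated with compound for 15 min at room temperature, then 50 nM (final) THF-abasic double-stranded DNA substrate bearing 5'-TAMRA and 3'-BHQ-2 was added. Incision-driven fluorescence rise (ex 525/em 598 nm) was read kinetically.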

Setting [7] is: measured here: cell count channel max response.
Setting [8] is: measured here: lipid channel max response.

The structures appear in SMILES notation. Where “and” joins values, the source holds several entries; their conditions need not be identical. Equal values may be shown once. Inconclusive results are not listed. Calls of active or inactive are those of the source. Unless noted, calls come from the whole dose curve; as a rule, active = well fitted curve in the direction sought with a large enough effect; inconclusive = small, poorly fitted or top-dose-only effect, or another doubt; inactive = no such curve, though single readings can be large; an effect the other way counts as inactive or inconclusive.

Sequence of DNA repair nuclease/redox regulator APEX1 (Homo sapiens) (P27695 whole entry, looked up): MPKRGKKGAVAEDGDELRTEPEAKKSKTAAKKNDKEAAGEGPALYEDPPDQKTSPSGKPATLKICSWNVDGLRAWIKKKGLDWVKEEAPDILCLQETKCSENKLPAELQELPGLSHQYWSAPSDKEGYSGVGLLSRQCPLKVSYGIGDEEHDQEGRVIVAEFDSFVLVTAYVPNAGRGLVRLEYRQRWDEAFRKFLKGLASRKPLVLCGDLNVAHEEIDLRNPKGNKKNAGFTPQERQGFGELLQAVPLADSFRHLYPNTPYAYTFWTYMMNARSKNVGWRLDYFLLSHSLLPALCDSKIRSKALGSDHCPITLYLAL

For the compound `O=C(CCCN1CCC(O)(c2ccc(Cl)cc2)CC1)c1ccc(F)cc1`, the compound was classed as inactive in assay [1] and in assay [2]. The activity change, negative = inhibition was 0.51% (inactive) in assay [3] (at 25.7 µM (top of the series)) and 7.71% (inactive) in assay [3] (at 57.5 µM (top of the series)). Besides, the max response in assay [3] (setting [7]) was -8.83% and 9.42%; in assay [3] (setting [8]), -10.1% and 21.7%. Also, the Potency entry in assay [4] is “inactive”.

In the case of `CS(=O)(=O)Nc1ccc([N+](=O)[O-])cc1Oc1ccccc1`, the compound was called inactive in assay [1]. Further, the figures for the activity change, negative = inhibition in assay [3] (at 25.7 µM (top of the series)) and in assay [3] (at 57.5 µM (top of the series)) were -1.76% (inactive) and 14.1% (inactive), respectively. The max response is 3.21% and 14.6% in assay [3] (setting [7]); 2.41% and 33.1% in assay [3] (setting [8]). The Potency entry in assay [5] and in assay [4] was “inactive” in each case.

As to `NC12CC3CC(CC(C3)C1)C2`, the compound was classed as inactive in assay [1]. The activity change, negative = inhibition in assay [3] (at 25.7 µM (top of the series)) was -3.08% (inactive); in assay [3] (at 57.5 µM (top of the series)), 3.74% (inactive) and -0.728% (inactive). Also, the max response is 0.387% and 4.41% and -44.8% in assay [3] (setting [7]); -3.12% and 9.04% and -45.9% in assay [3] (setting [8]). In addition, the Potency entry in assay [6] and in assay [4] was “inactive” in each case.

In the case of `NC(=O)NO`, the compound was classed as inactive in assay [1] and in assay [2]. Moreover, in assay [3] (at 57.5 µM (top of the series)), the activity change, negative = inhibition was 7.16% (inactive). Besides, the figures for the max response in assay [3] (setting [7]) and in assay [3] (setting [8]) were 21% and 26.4%, respectively. The Potency entry in assay [6] and in assay [4] was “inactive” in each case.

Regarding `COc1nc(C)nc(Cl)c1NC1=NCCN1`, in assay [1], the outcome was inactive. In addition, the activity change, negative = inhibition in assay [3] (at 25.7 µM (top of the series)) is -2% (inactive). Also, the max response in assay [3] (setting [7]) is -13%; in assay [3] (setting [8]), -15%. For the same compound, the Potency entry in assay [6] and in assay [4] was “inactive” throughout.

`Clc1ccccc1C(c1ccccc1)(c1ccccc1)n1ccnc1`: the compound was called inactive in assay [1] and in assay [2]. Also, the activity change, negative = inhibition in assay [3] (at 25.7 µM (top of the series)) is 2.04% (inactive); in assay [3] (at 57.5 µM (top of the series)), 9.89% (inactive). Also, the max response in assay [3] (setting [7]) was -13.7% and 9.45%; in assay [3] (setting [8]), -11.4% and 22.8%. In addition, the Potency entry in assay [6] was “inactive”.

For the compound `OCCN1CCN(CCCN2c3ccccc3Sc3ccc(C(F)(F)F)cc32)CC1`, the compound was classed as inactive in assay [1] and in assay [2]. The activity change, negative = inhibition in assay [3] (at 25.7 µM (top of the series)) was -3.93% (inactive); in assay [3] (at 57.5 µM (top of the series)), 8.5% (inactive) and -2.13% (inactive). Moreover, the max response was -9.92% and 24.4% and 4.08% in assay [3] (setting [7]); -13.1% and 36.3% and -0.526% in assay [3] (setting [8]). The Potency entry in assay [6] was “inactive”.

On to `Fc1ccc([C@@H]2CCNC[C@H]2COc2ccc3c(c2)OCO3)cc1`, for which the compound was called inactive in assay [1]. In addition, the activity change, negative = inhibition in assay [3] (at 57.5 µM (top of the series)) was -0.973% (inactive). Also, the max response in assay [3] (setting [7]) is -19.9%; in assay [3] (setting [8]) it was -18.8%. In addition, the Potency result in assay [6] and in assay [4] was “inactive” throughout.

Turning to `NC(=O)OCC(COC(N)=O)c1ccccc1`, the compound was called inactive in assay [1] and in assay [2]. In assay [3] (at 57.5 µM (top of the series)), the activity change, negative = inhibition was -4.42% (inactive). The figures for the max response in assay [3] (setting [7]) and in assay [3] (setting [8]) were -0.783% and -3.41%, respectively. The Potency entry in assay [6], in assay [5] and in assay [4] was “inactive” throughout.
